TRHR agonist: agonists of human TRH receptor; P34981; TRHR cells, calcium flux fluo-8, FDSS agonist mode; activation, % at 2 µM; 360,000 tested, 0.18% active; further: 0% is about no effect
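Read-out: compound-evoked intracellular calcium rise in TRHR cells, fluo-8 dye, kinetic FDSS fluorescence at 1 s/cycle following a 10-cycle baseline. Cells cultured overnight before dye loading (30 min–1.5 h, RT).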
D1 agonist: activates the human D1 dopamine receptor; activation, % at 2 µM; P21728; 360,000 tested, 1% active; HEK293 T-REx D1 cells, calcium flux, agonist mode; further: 0% is about no effect
Target sequence (P21728 whole entry, looked up): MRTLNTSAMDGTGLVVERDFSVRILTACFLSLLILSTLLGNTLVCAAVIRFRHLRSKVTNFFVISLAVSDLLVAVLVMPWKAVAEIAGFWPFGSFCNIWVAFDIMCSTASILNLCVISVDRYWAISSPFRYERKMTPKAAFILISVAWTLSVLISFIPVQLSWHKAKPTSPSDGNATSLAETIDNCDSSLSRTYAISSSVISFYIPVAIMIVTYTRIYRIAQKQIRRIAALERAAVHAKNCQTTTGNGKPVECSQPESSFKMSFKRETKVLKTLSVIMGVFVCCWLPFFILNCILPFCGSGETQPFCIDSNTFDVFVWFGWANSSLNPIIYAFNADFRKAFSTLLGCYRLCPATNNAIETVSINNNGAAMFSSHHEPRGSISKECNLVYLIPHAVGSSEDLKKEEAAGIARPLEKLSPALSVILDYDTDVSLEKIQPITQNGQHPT
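Agonism was scored from calcium flux recorded over 180 s (1 read/s) after pintool compound addition, following a 10-cycle baseline. Cells were inducible force-coupled HEK293 TREx D1, plated overnight at 30 C and loaded with no-wash calcium dye.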
TRHR enhancer: TRH receptor (human) allosteric enhancement; TRHR cells, fluo-8 calcium fluorescence, EC20 TRH enhancement; P34981; 360,000 tested, 0.66% active; enhancement, % at 2 µM; AID 493056; in the data active means enhancement above about 30%; further: 0% is about no effect
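TRHR-expressing cells loaded with fluo-8 calcium dye were read kinetically (ex 480/em 530) during compound addition, then stimulated with an EC20 of TRH (10 nM final). Enhancement of the Gq-mediated intracellular calcium response was scored.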
D1 potentiator: enhances dopamine response at the human D1 receptor. P21728. HEK293 TREx D1 cells, calcium flux, dopamine EC20 potentiation. potentiation, % at 10 µM. 360,000 tested, 0.036% active. AID 504651; in the data active means potentiation above about 30%; further: 0% is about no effect
D1 antag: antagonists of human D1 dopamine receptor. P21728. HEK293 TREx D1 cells, calcium flux, dopamine EC80; active compounds read low. activity change, negative = inhibition, % at 10 µM. 360,000 tested, 3.2% active. AID 504652; in the data active means activity change below about -30%; further: on the % scale 0 is the no-effect control and ±100 the full control effect
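HEK293 T-REx cells expressing inducible, force-coupled D1 receptor; no-wash Ca dye, 30–90 min RT. Cmpd → 180 s read at 1 Hz → EC80 DA → 180 s read.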
* = called active by the depositor; . = no result given. Compounds with a hit are over-represented: about 4.6% of the library has one in this group of screens. Unless noted, no stated cut-off is given here; in the data, active means activation above about 30%; inactive means the rest.

SMILES	TRHR agonist	D1 agonist	TRHR enhancer	D1 potentiator	D1 antag
CC(NC(=O)Nc1ccc(F)cc1)C(c1cccs1)N1CCCC1 (stereo unspecified)	1	72*	-2	-10	7
Cc1ccc(-n2c(=O)c3c(cnn3C)n(Cc3ccccc3F)c2=O)cc1	0	1	-4	0	-3
COc1ccccc1CNS(=O)(=O)c1cnc(N)nc1	1	1	2	-1	-11
CCN(C(=O)c1noc2c1COc1ccc(C)cc1-2)c1cccc(C)c1	1	2	-1	0	-3
COc1ccc(C(=O)COC(=O)C2CCN(S(=O)(=O)c3cccc4cccnc34)CC2)cc1	1	5	7	-6	-70*
CCOC(=O)N1CCN(/C=C(\C#N)c2nc3ccccc3s2)CC1	5	32*	-10	-3	-8
CCN(CC)c1ccc2cc(C(C)=O)c(=O)oc2c1	67*	146*	-2	0	7
Cc1ccc2onc(CC(=O)Nc3cc(F)ccc3F)c2c1	0	-1	-6	-3	-81*
CC1(C)CC(=O)C2=C(C1)NC(=O)CC2c1cc(F)ccc1F (stereo unspecified)	0	2	1	-10	-12
O=C(CSc1nc(=O)n(CCN2CCOCC2)c2c1CCC2)Nc1ccc(F)cc1F	0	-2	2	-1	.
Cc1ccc(-n2nc3c(=O)n(CCCC(=O)NCCc4ccccc4)nc(C)c3c2C)cc1	0	4	-4	1	4
O=C(CSCc1ccco1)N1CCc2ccccc21	-1	-1	2	-3	10
O=C(c1ccccc1)N1N=C(C(F)(F)F)CC1(O)c1ccccc1 (stereo unspecified)	-2	3	38*	1	-14
Cc1cccc(C(=O)OCc2cc(=O)n3nc(C4CC4)sc3n2)c1	1	8	9	-7	-31*
CCOC(=O)c1ccccc1NC(=O)N(C(C)C)C1CCN(C(C)=O)CC1	0	1	-2	-2	-6
COc1cccc(NC(=O)N2CCC(n3nnc4ccccc43)CC2)c1	0	20	-7	-4	-47*
CCOC(=O)c1cc(S(=O)(=O)NCC2CCN(Cc3cccc(C)c3)CC2)cn1C	1	10	-4	-3	1
O=C(O)CC1S/C(=N/N=C/C2CC=CCC2)NC1=O (stereo unspecified)	1	2	6	-6	-35*
Cc1noc(/C=C/N(C)C)c1S(=O)(=O)N1CCCC(C(=O)NCc2ccccc2Cl)C1 (stereo unspecified)	0	2	-2	-4	-51*
Cc1ccc(S(=O)(=O)N2CCC(=O)N(CCOC(=O)Nc3cccc(Cl)c3)CC2)cc1	0	3	-5	-5	-31*
CC(C)Oc1ccccc1NC(=O)CSc1nc2ccccc2c(=O)n1C	-1	5	3	-8	-1
Cc1cc(OCC(=O)OCC(=O)N2CCc3ccccc32)ccc1Cl	0	9	-3	-8	-21
CC1=C(C)C(=O)C(CCCCC#CCCCC#CCO)=C(C)C1=O	-1	8	-6	-3	-26
CCOc1ccc(Nc2nc(N)c([N+](=O)[O-])c(N3CCN(CC)CC3)n2)cc1	0	0	21	-7	4
O=C(Nc1ccc(S(=O)(=O)N(Cc2ccccc2)c2ccccc2)cc1)c1ccc([N+](=O)[O-])cc1	1	0	12	2	-1
SMILES	TRHR agonist	D1 agonist	TRHR enhancer	D1 potentiator	D1 antag
Cc1ccc(C)c(OCc2cc(C(=O)N(C)Cc3ccccn3)no2)c1	0	9	-4	5	-44*
CC(C)c1ccc(CNc2c([N+](=O)[O-])c(=O)oc3ccccc23)cc1	-1	27	-3	-3	-34*
Cc1ccc(-n2nc3c(N4CCC(C(=O)NCCc5ccccc5)CC4)nnc(C)c3c2C)cc1	0	5	2	-3	-72*
CC(C)c1ccc(NC(=O)c2cc3c(s2)-c2ccccc2SC3)cc1	0	1	-3	-2	-5
C[C@H]1CN(S(=O)(=O)c2ccc3c(c2)OCCO3)CCN1S(=O)(=O)c1c(F)cccc1F	-1	1	39*	-2	-13
Cn1c(=O)c2c(-c3ccccc3)n3c(c2n(C)c1=O)C(c1ccco1)Nc1ccccc1-3 (stereo unspecified)	0	1	3	2	-31*
CCC(C)C(NC(=O)c1ccccc1NC(=O)c1ccc(OC)cc1)C(=O)NCCCn1ccnc1 (stereo unspecified)	0	2	39*	0	5
CN(CC1COc2ccccc2O1)C(=O)CSc1ncnc2sccc12 (stereo unspecified)	1	1	-4	1	18
Cc1cccc(N2CCN(C(=O)c3c(C)oc4ncnc(N5CCCCC5)c34)CC2)c1C	-1	0	15	4	1
Cc1cccc(-n2c(=O)[nH]c3c(C(N)=O)nc(CC(C)C)nc32)c1	-1	2	7	-9	-36*
O=C(N=c1ccn(-c2nc3ccccc3nc2NS(=O)(=O)c2ccc(Cl)cc2)cc1)c1cccs1	3	3	1	-2	6
CC1(C)CC(=O)C2=C(C1)OC(/N=C/N1CCCC1)=C(C#N)C2c1ccccc1 (stereo unspecified)	0	-1	-18	-12	-95*
O=C(NC1CCCC1)C1CCCN1S(=O)(=O)c1cccc2cccnc12 (stereo unspecified)	0	1	-4	-5	-34*
COc1ccc(CNC(=O)c2cc3cccc4c3n2CC(C)S4)cc1OC (stereo unspecified)	1	0	3	0	2
O=C(Nc1ncc(Cc2ccccc2)s1)C1CCCO1 (stereo unspecified)	-1	3	-5	-1	-12
CCOc1ccc(-n2c(C)cc(/C=N/NC(=O)C(N)=O)c2C)cc1	-1	-2	4	-5	.
Cc1cc(OCC(=O)N(Cc2ccc(N(C)C)cc2)Cc2ccco2)cc(C)c1Cl	0	2	-2	-1	-5
COc1ccc(CCNC(=O)CSc2nc(O)c(CCC(C)C)c(=O)[nH]2)cc1OC	0	0	2	-11	2
Cc1cc(/C=N/n2cnnc2)c(C)n1-c1ccc(Cl)cc1Cl	1	15	-6	-5	-35*
COc1ccc(CCNC(=O)Cn2c(=O)nc(-c3ccccc3)c3cc(Cl)ccc32)cc1OC	-1	-1	0	0	6
CCCc1nnc(NC(=O)c2cc(=O)c3cc(Cl)ccc3o2)s1	0	0	0	0	-1
COC(=O)C1=CC(C(=O)c2cccs2)=NN(c2ccc(OC)cc2)C1C(=O)OC (stereo unspecified)	2	21	-4	-1	-13
Cc1csc(Sc2ccc([N+](=O)[O-])cc2C(=O)OCC(=O)NC2CCCC(C)C2C)n1 (stereo unspecified)	0	1	-3	3	-32*
COc1ccc(C2/C=C\CN(C(=O)C3CCCC3)[C@H](Cc3ccccc3)C(=O)N2Cc2ccc(F)cc2)cc1 (stereo partly specified)	0	5	2	9	-37*
CC(C)CN1C(=O)c2ccccc2C1(O)Cc1ccccc1 (stereo unspecified)	-1	5	1	-1	-37*

Source: PubChem BioAssay
